In all, about 8,300 sequences were measured (“log2 fold change of degron read counts, EGFP-low vs EGFP+ sorted cells (limma voom), compound-induced degradation”: median about -1.1, highest 2% from about 3.2 on). The sample holds the highest values, similar sequences and a random draw of the others, so the mix is not that of the screen.

The experiment has as its target T1, CRBN, Q96SW2.
T1 chain: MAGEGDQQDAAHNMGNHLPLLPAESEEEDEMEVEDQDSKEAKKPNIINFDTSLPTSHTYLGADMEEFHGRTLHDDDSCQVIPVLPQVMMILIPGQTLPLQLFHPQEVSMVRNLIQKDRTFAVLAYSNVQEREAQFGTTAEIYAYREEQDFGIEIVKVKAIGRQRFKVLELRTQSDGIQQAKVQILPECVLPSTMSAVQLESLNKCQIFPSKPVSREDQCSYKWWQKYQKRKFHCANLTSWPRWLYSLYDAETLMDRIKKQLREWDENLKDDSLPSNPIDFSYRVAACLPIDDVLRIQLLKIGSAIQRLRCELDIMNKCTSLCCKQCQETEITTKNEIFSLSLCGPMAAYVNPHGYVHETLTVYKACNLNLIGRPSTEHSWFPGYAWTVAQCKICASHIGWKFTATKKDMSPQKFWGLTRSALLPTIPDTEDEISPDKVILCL
Description: log2 fold change of degron read counts, EGFP-low vs EGFP+ sorted cells (limma voom), compound-induced degradation; higher = more compound-induced degradation of the degron-EGFP fusion; degrons are variants of IKZF1/3 zinc finger 2; compound dose not given here. To be noted: Jurkat, 18 h.

[1] abbreviates: compound: compound 19 (5-tert-butyl-thalidomide).
Where [2] appears, read: compound: compound 22 (5-morpholino-thalidomide).
The mark [3] stands for this setting: compound: compound 33 (diphenyl IMiD analogue).
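Further: pooled lentiviral library of zinc finger degron-EGFP fusions in mCherry-positive Jurkat cells, FACS-sorted after compound exposure, with degron abundance counted by next-generation sequencing.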

B1: 46F_47R_49P_50Q_52G_53A_54R_55F_67L_, Q9UKT9 (peptide)
chain: FRCPQCGARFTQKGNLLRHIKL
As for B1, the “log2 fold change of degron read counts” value reads like this: under setting [1], -2.3; under setting [2], -2.09; under setting [3], -1.12; (compound: thalidomide) -1.27.

B2: 46F_47L_49P_50Q_52G_53A_54K_55F_67L_, Q9UKT9 (peptide)
chain: FLCPQCGAKFTQKGNLLRHIKL
For the sequence B2, the “log2 fold change of degron read counts” value under setting [1] was -2.44, the “log2 fold change of degron read counts” value under setting [2] was -2.82, the “log2 fold change of degron read counts” value under setting [3] was -1.39 and the “log2 fold change of degron read counts” value (compound: thalidomide) is -0.831.

B3: 46F_47K_49E_50V_52G_53A_54Q_55F_67L_, Q9UKT9 (peptide)
chain: FKCEVCGAQFTQKGNLLRHIKL
Take B3: the “log2 fold change of degron read counts” value under setting [1] was -0.0625, the “log2 fold change of degron read counts” value under setting [2] was -2.24, the “log2 fold change of degron read counts” value under setting [3] is -2.07 and the “log2 fold change of degron read counts” value (compound: thalidomide) is -0.411.

B4: 46F_47F_49E_50I_52G_53R_54A_55F_67L_, Q9UKT9 (peptide)
chain: FFCEICGRAFTQKGNLLRHIKL
Regarding B4, the “log2 fold change of degron read counts” value is 0.601 under setting [1], -0.248 under setting [2], 0.402 under setting [3] and -1.11 (compound: thalidomide).

B5: 46F_47K_49E_50I_52G_53H_54P_55F_67L_, Q9UKT9 (peptide)
chain: FKCEICGHPFTQKGNLLRHIKL
As for B5, the “log2 fold change of degron read counts” value runs as follows: under setting [1], -2.59; under setting [2], -2.5; under setting [3], -2.61; (compound: thalidomide) -0.946.

B6: 46F_47K_49P_50I_52G_53R_54F_55F_67L_, Q9UKT9 (peptide)
chain: FKCPICGRFFTQKGNLLRHIKL
Take B6: the “log2 fold change of degron read counts” value under setting [1] was -1.81, the “log2 fold change of degron read counts” value under setting [2] is -1.89, the “log2 fold change of degron read counts” value under setting [3] is -2.21 and the “log2 fold change of degron read counts” value (compound: thalidomide) is -1.32.

B7: 46F_47R_49D_50I_52G_53A_54N_55F_67L_, Q9UKT9 (peptide)
chain: FRCDICGANFTQKGNLLRHIKL
For B7, the “log2 fold change of degron read counts” value by setting is: under setting [1], -1.48; under setting [2], -1.55; under setting [3], 0.418; (compound: thalidomide) -0.326.

B8: 46F_47D_49N_50V_52G_53A_54Y_55F_67L_, Q9UKT9 (peptide)
chain: FDCNVCGAYFTQKGNLLRHIKL
With B8, the “log2 fold change of degron read counts” value by setting is: under setting [1], -1.56; under setting [2], -2.08; under setting [3], -0.374; (compound: thalidomide) -0.686.

B9: 46F_47I_49S_50V_52G_53H_54E_55F_67L_, Q9UKT9 (peptide)
chain: FICSVCGHEFTQKGNLLRHIKL
For the sequence B9, the “log2 fold change of degron read counts” value by setting is: under setting [1], -3.46; under setting [2], -3.92; under setting [3], -3.21; (compound: thalidomide) -3.41.

B10: 46F_47Q_49P_50V_52G_53A_54Q_55F_67L_, Q9UKT9 (peptide)
chain: FQCPVCGAQFTQKGNLLRHIKL
In the case of B10, the “log2 fold change of degron read counts” value reads like this: under setting [1], 0.712; under setting [2], 2.48; under setting [3], 2.51; (compound: thalidomide) 3.59.

B11: 46F_47N_49P_50V_52G_53A_54Q_55F_67L_, Q9UKT9 (peptide)
chain: FNCPVCGAQFTQKGNLLRHIKL
For the sequence B11, the “log2 fold change of degron read counts” value runs as follows: under setting [1], 2.01; under setting [2], 1.68; under setting [3], 0.869; (compound: thalidomide) 0.953.

B12: 46F_47H_49P_50V_52G_53A_54Q_55F_67L_, Q9UKT9 (peptide)
chain: FHCPVCGAQFTQKGNLLRHIKL
For the sequence B12, the “log2 fold change of degron read counts” value was 1.78 under setting [1], 2.55 under setting [2], 2.19 under setting [3] and 1.13 (compound: thalidomide).

B13: 46F_47D_49P_50V_52G_53A_54Q_55F_67L_, Q9UKT9 (peptide)
chain: FDCPVCGAQFTQKGNLLRHIKL
B13: the “log2 fold change of degron read counts” value runs as follows: under setting [1], 1.44; under setting [2], 0.833; under setting [3], 1.04; (compound: thalidomide) 2.23.

B14: 46F_47G_49P_50V_52G_53A_54Q_55F_67L_, Q9UKT9 (peptide)
chain: FGCPVCGAQFTQKGNLLRHIKL
In the case of B14, the “log2 fold change of degron read counts” value under setting [1] was determined as 3.8, the “log2 fold change of degron read counts” value under setting [2] amounted to 2.65, the “log2 fold change of degron read counts” value under setting [3] is 1.73 and the “log2 fold change of degron read counts” value (compound: thalidomide) was found to be 1.07.

B15: 46F_47I_49P_50V_52G_53A_54Q_55F_67L_, Q9UKT9 (peptide)
chain: FICPVCGAQFTQKGNLLRHIKL
B15: the “log2 fold change of degron read counts” value by setting is: under setting [1], -0.745; under setting [2], 2.74; under setting [3], 2.89; (compound: thalidomide) 2.73.

B16: 46F_47L_49D_50V_52G_53A_54L_55F_67L_, Q9UKT9 (peptide)
chain: FLCDVCGALFTQKGNLLRHIKL
Take B16: the “log2 fold change of degron read counts” value reads like this: under setting [1], -2.27; under setting [2], -2.28; under setting [3], -1.03; (compound: thalidomide) -1.23.

B17: 46F_47N_49P_50V_52G_53A_54V_55F_67L_, Q9UKT9 (peptide)
chain: FNCPVCGAVFTQKGNLLRHIKL
With B17, the “log2 fold change of degron read counts” value came out at 0.592 under setting [1], 0.118 under setting [2], 0.729 under setting [3] and 0.198 (compound: thalidomide).
